Results: the antibiotic and cytotoxicity screens of Wong et al. (2023)
Hit rate of the full screen: of about 39,000 compounds, about 500 (1.3%) were called active. The full list was thinned out, with actives kept by preference.

system: S. aureus RN4220; test: growth inhibition call (relative growth <= 0.2); settings: 50 µM

Growth inhibition call, active:
CC(=O)OCC1=C(C(=O)[O-])N2C(=O)C(NC(=O)CSc3ccncc3)C2SC1.[Na+] (configuration not stated), Cc1noc(C)c1NC(=O)Nc1cccc2c1O[C@@H](CN(C)C(=O)Nc1ccc(C(F)(F)F)cc1)[C@H](C)CN([C@@H](C)CO)C2=O, CO[C@H](CN(C)C(=O)C1CCOCC1)[C@@H](C)CN(C(=O)Nc1ccc(C(F)(F)F)cc1)[C@H](C)CO, O=C(Nc1cc(C(F)(F)F)cc(C(F)(F)F)c1)Nc1c(Br)cc(Br)cc1-c1nn[nH]n1, COc1cc(C=Cc2ccc(O)cc2)cc(OC)c1, Nc1ccc(Oc2ccc3ccccc3c2Cl)c(Cl)c1, COc1cc(Cc2cc3c(c(CCc4ccccc4)n2)[Si](C(C)C)(C(C)C)O[C@H]3c2ccccc2)cc(OC)c1OC

Growth inhibition call, inactive:
COc1cccc(OC)c1C(=O)NN, C[C@H](CO)N1C[C@H](C)[C@H](CN(C)S(=O)(=O)c2cn(C)cn2)Oc2ccc(NC(=O)NC3CCCCC3)cc2C1=O, O=C(Nc1cc(C(F)(F)F)cc(C(F)(F)F)c1)Nc1cnn(-c2ccc([N+](=O)[O-])cc2)c1C(F)(F)F, NC(=O)N1C(=O)[C@H]2[C@H](C1=O)[C@H]1C=C(CCCO)[C@@H]2[C@H](c2ccc(CN3CCCC3)cc2)N1Cc1sc2ccccc2c1Cl, O=C(C[C@H]1CC[C@H]2[C@@H](COC[C@H](O)CN2C(=O)Nc2ccc(Cl)cc2)O1)NCCc1ccncc1, Cn1cc(S(=O)(=O)N2CCN(c3ccc(F)cc3)CC2)c(=O)n(C)c1=O, C[C@@H]1CN([C@H](C)CO)S(=O)(=O)c2ccc(C#CCN(C)C)cc2O[C@H]1CN(C)Cc1ccc2c(c1)OCO2, Cc1cn2nc([C@@H]3CCCCN3C(=O)c3cc(Cl)ccc3NS(C)(=O)=O)cc2nc1N1CC[C@H](N)C1, O=C(CN1C(=O)c2cccc3cccc(c23)C1=O)N1CCN(CCN2C(=O)[C@@H]3[C@@H](C2=O)[C@@H]2C=C[C@@H]3C2)CC1, CC(C)NC(=O)N(C)C[C@@H]1OCCCC[C@@H](C)Oc2ccc(NS(C)(=O)=O)cc2C(=O)N([C@@H](C)CO)C[C@H]1C, C[C@@H]1CN([C@H](C)CO)C(=O)Cc2cc(NC(=O)CCN3CCOCC3)ccc2O[C@@H]1CN(C)S(=O)(=O)c1ccc(F)cc1, C[C@@H]1CN([C@H](C)CO)C(=O)c2c(c3ccccc3n2C)-c2ccccc2CO[C@@H]1CN(C)C(=O)c1cc(Cl)cc(Cl)c1, O=C(C[C@H]1CC[C@H]2[C@@H](COC[C@@H](O)CN2C(=O)Nc2cc(Cl)cc(Cl)c2)O1)N1CCOCC1, CCc1nc2ccc(C(=O)N3CCN(S(=O)(=O)CC)CC3)cn2c1N(C)Cc1ccc(Cl)cc1, O=c1cc(-c2ccccc2O)oc2cc(O)ccc12, COc1ccc(NC(=O)N(C)C[C@H]2OCCCC[C@@H](C)Oc3ccc(NS(=O)(=O)c4ccc(OC)cc4)cc3C(=O)N([C@@H](C)CO)C[C@@H]2C)cc1, C[C@@H]1CN([C@@H](C)CO)S(=O)(=O)c2ccc(C#Cc3ccccc3)cc2O[C@H]1CN(C)C(=O)CN(C)C, C[C@H](CO)N1C[C@H](C)[C@@H](CN(C)S(=O)(=O)c2cccs2)OCCCC[C@H](C)Oc2ccc(NC(=O)Nc3cccc4ccccc34)cc2C1=O, OCCc1ccc2c(c1)OCO2, C[C@H](CO)N1C[C@H](C)[C@@H](CN(C)C(=O)Nc2ccc(C(F)(F)F)cc2)Oc2c(NC(=O)Nc3ccccc3)cccc2C1=O, C[C@@H]1CN([C@H](C)CO)C(=O)Cc2cc(NS(=O)(=O)c3cn(C)cn3)ccc2O[C@H]1CN(C)CC1CCCCC1, NCCCC[C@@H](N)C(=O)N[C@@H](Cc1c[nH]c2ccccc12)C(=O)N[C@@H](CCCCN)C(=O)O, CC(C)NC(=O)N(C)C[C@H]1Oc2ccc(NC(=O)Cc3ccccc3)cc2C(=O)N([C@H](C)CO)C[C@@H]1C, CCCCc1oc2ccccc2c1C(=O)c1cc(I)c(OCCN(CC)CC)c(I)c1, O=C(C[C@H]1CC[C@@H](NC(=O)CN2CCOCC2)[C@H](CO)O1)NCCc1ccccc1, O=C(Cn1cc(CN2C(=O)COC[C@H]2c2ccccc2)nn1)N1CCC2(CC1)C(=O)NCN2c1ccccc1, COCC#Cc1ccc2c(c1)O[C@H](CN(C)C(=O)c1ccccc1F)[C@@H](C)CN([C@@H](C)CO)S2(=O)=O, C[C@H](N)C(=O)NCC(=O)N[C@H]1CSSC[C@@H](C(=O)O)NC(=O)[C@H](CO)NC(=O)[C@H]([C@@H](C)O)NC(=O)[C@H](Cc2ccccc2)NC(=O)[C@H]([C@@H](C)O)NC(=O)[C@H](CCCCN)NC(=O)[C@H](Cc2c[nH]c3ccccc23)NC(=O)[C@H](Cc2ccccc2)NC(=O)[C@H](Cc2ccccc2)NC(=O)[C@H](CC(N)=O)NC(=O)[C@H](CCCCN)NC1=O, C[C@@H](O)[C@H]1C(=O)N2C(C(=O)O)=C(SCCNC=N)C[C@H]12, C[C@H]1CN([C@@H](C)CO)C(=O)c2cccc(NC(=O)Nc3ccc(C(F)(F)F)cc3)c2O[C@@H]1CN(C)CC1CCCCC1, C[C@@H]1CN([C@H](C)CO)C(=O)c2cccc(NC(=O)Nc3ccc(C(F)(F)F)cc3)c2O[C@@H]1CN(C)C(=O)NC1CCCCC1, O=C(CO)N1C[C@H]2C[C@@H]1C[C@@H]2Oc1cccnc1, C[C@@H]1CN([C@H](C)CO)C(=O)CCCn2cc(nn2)CO[C@H]1CN(C)C(=O)c1ccc(N2CCN(C)CC2)cc1, C[C@@H]1CN([C@H](C)CO)C(=O)c2c(c3ccccc3n2C)-c2ccccc2CO[C@@H]1CN(C)Cc1ccc(C(=O)O)cc1, CCCNC(=O)N1[C@@H]2Cn3c(cccc3=O)[C@H]1[C@@H](C(=O)NCC(F)(F)F)[C@@H]2CO, CC(=O)N(C)C[C@@H]1Oc2ncc(C#CC(C)(C)O)cc2C(=O)N([C@@H](C)CO)C[C@@H]1C
